# Test results as given in ChEMBL document CHEMBL1961873, “Compounds: GSK PKIS; Assays: Nanosyn kinase panel” (2012).
# Tests used:
# [1] = biological target: CDK3/Cyclin E (Homo sapiens) (UniProt P24864+Q00526); settings: at 1 µM;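 also: each figure is a mean percent inhibition of the CDK3/cyclin E complex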
# [2] = biological target: Cyclin-dependent kinase 4 (Homo sapiens) (UniProt P11802); settings: at 0.1 µM
# [3] = biological target: Cyclin-dependent kinase 4 (Homo sapiens) (UniProt P11802); settings: at 1 µM
# [4] = biological target: Cyclin-dependent kinase 5 (Homo sapiens) (UniProt Q00535); settings: at 0.1 µM
# Sequence of Cyclin-dependent kinase 5 (Homo sapiens) (Q00535 whole entry, looked up): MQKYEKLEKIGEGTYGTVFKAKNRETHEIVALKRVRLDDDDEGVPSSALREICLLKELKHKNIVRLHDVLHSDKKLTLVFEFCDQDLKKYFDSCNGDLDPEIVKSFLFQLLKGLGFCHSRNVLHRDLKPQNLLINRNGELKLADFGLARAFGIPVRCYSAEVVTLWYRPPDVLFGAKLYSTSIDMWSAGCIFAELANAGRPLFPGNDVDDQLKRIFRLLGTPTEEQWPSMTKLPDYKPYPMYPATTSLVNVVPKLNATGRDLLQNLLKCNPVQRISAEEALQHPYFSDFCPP
# [5] = biological target: Cyclin-dependent kinase 5 (Homo sapiens) (UniProt Q00535); settings: at 1 µM
# [6] = biological target: Cyclin-dependent kinase 6 (Homo sapiens) (UniProt Q00534); settings: at 0.1 µM
# Sequence of Cyclin-dependent kinase 6 (Homo sapiens) (Q00534 whole entry): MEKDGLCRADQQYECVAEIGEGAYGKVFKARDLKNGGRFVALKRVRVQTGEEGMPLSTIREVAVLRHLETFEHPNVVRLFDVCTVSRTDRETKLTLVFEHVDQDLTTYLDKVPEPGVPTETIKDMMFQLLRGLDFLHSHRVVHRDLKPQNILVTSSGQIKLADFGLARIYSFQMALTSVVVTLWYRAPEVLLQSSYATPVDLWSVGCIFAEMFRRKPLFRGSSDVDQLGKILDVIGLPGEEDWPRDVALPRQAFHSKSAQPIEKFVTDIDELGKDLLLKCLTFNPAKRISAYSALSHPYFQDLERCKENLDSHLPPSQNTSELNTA
# [7] = biological target: Cyclin-dependent kinase 6 (Homo sapiens) (UniProt Q00534); settings: at 1 µM
# [8] = biological target: Dual specificity protein kinase CLK2 (Homo sapiens) (UniProt P49760); settings: at 0.1 µM
# Sequence of Dual specificity protein kinase CLK2 (Homo sapiens) (P49760 whole entry, looked up): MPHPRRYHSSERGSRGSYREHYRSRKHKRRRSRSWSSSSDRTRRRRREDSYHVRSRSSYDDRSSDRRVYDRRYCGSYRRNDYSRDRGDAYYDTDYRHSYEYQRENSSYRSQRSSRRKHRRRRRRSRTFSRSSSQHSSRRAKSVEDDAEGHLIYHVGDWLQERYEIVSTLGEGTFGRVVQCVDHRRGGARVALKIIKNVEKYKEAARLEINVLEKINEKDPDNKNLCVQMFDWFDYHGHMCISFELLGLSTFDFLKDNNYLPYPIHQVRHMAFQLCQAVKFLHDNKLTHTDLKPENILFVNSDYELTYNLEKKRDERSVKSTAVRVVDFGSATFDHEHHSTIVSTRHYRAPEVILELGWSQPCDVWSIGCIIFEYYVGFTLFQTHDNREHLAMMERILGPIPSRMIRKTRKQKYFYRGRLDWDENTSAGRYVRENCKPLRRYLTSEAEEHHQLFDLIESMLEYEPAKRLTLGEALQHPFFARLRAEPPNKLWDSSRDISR
# [9] = biological target: Dual specificity protein kinase CLK2 (Homo sapiens) (UniProt P49760); settings: at 1 µM
# [10] = biological target: Dual specificity protein kinase CLK3 (Homo sapiens) (UniProt P49761); settings: at 0.1 µM
# Sequence of Dual specificity protein kinase CLK3 (Homo sapiens) (P49761 whole entry, looked up): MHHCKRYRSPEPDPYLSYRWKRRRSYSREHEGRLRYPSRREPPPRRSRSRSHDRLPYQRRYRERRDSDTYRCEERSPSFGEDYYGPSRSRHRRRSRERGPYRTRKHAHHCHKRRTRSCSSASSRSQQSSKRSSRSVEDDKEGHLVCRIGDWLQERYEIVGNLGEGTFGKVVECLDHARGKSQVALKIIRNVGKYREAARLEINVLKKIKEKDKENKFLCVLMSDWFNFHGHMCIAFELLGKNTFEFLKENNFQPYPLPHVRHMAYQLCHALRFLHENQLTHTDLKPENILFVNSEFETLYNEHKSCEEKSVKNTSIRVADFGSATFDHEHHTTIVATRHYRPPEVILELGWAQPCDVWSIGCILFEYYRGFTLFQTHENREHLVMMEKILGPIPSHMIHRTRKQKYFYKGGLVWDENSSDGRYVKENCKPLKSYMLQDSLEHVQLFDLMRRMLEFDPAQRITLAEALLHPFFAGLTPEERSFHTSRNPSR
# Sequence of CDK3/Cyclin E (Homo sapiens) (P24864 whole entry, looked up): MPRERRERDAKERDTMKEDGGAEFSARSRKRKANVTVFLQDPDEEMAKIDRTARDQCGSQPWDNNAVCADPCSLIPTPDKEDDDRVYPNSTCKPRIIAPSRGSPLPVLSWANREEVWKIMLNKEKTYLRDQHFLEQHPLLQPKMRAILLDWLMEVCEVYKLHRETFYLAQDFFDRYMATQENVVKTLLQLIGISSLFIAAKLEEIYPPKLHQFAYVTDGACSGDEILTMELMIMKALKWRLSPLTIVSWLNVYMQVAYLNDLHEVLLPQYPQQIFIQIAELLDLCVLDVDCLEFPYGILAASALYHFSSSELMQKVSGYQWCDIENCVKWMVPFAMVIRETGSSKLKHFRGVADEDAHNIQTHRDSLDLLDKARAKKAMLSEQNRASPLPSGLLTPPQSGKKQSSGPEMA
# Sequence of CDK3/Cyclin E (Homo sapiens) (Q00526 whole entry, looked up): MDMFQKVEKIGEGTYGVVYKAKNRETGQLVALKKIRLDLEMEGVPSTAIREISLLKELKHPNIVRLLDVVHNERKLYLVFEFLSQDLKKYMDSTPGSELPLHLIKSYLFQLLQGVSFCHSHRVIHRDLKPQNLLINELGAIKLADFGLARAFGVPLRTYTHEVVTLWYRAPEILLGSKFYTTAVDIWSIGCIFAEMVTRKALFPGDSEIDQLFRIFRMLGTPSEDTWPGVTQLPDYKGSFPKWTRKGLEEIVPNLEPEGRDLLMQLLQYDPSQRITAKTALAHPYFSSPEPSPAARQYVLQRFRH
# Sequence of Cyclin-dependent kinase 4 (Homo sapiens) (P11802 whole entry): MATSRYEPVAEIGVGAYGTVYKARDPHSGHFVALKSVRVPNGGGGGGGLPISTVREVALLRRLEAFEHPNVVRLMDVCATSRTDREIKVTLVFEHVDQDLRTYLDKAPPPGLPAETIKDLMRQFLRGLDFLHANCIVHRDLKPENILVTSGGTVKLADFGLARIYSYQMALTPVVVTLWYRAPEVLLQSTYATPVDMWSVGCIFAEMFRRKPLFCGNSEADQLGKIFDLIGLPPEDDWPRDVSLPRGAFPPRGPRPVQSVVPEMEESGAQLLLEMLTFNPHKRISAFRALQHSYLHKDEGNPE
SMILES,inhibition [1] [%],inhibition [2] [%],inhibition [3] [%],inhibition [4] [%],inhibition [5] [%],inhibition [6] [%],inhibition [7] [%],inhibition [8] [%],inhibition [9] [%],inhibition [10] [%]
CCOc1ccc2c(-c3ccnc(Nc4cccc(C(F)(F)F)c4)n3)cnn2n1,1.6,1.35,2.43,0.66,3.67,-0.78,1.85,24.2,94.3,0.68
CC(=O)Nc1cccc(C#Cc2cncnc2Nc2ccc(OCc3cccc(F)c3)c(Cl)c2)c1,0.86,1.84,1.74,0.82,0.21,-0.8,-0.16,2.3,1.56,-0.12
FC(F)(F)c1cccc(-c2nn3ncccc3c2-c2ccnc(Nc3ccc4c(c3)OCCO4)n2)c1,-0.03,2.66,4.56,1.65,2.11,-1.79,2.39,1.11,0.64,0.73
Fc1cccc(COc2ccc(Nc3ncnc4sc(-c5ccco5)cc34)cc2Cl)c1,-1.8,3.4,5.13,-0.01,2.77,0.43,-0.36,1.15,-0.23,0.59
NS(=O)(=O)c1ccc(Nc2ncc(-c3ccccc3)o2)cc1,77.2,9.25,26.5,23.8,70.3,13.1,48.6,1.81,1.67,2.28
COc1cccc(-c2c[nH]c3c(N/N=C/c4ccncc4)ncnc23)c1,51.3,10.5,45.7,38.8,73.1,12.2,51.4,2.83,20.4,2.11
COc1cc(/C=N/Nc2ncnc3[nH]ncc23)ccc1O,6.95,2.99,5.18,2.93,16.3,10.4,15.9,2.37,28.6,2.85
CNC(=O)c1cc(-c2ccc(F)cc2)cc(-c2ccc(S(=O)(=O)N3CCCC3)cc2)c1N,-2.51,1.65,2.17,0.12,1.55,-2.1,-3.59,1.77,2.42,0.69
NS(=O)(=O)c1ccc(N/N=C2\C(=O)Nc3ccc4ncccc4c32)cc1,99.2,48,76.2,79,83.4,53.5,81.4,19.3,72.3,2.36
CC1=C(C(=O)Nc2cc(Cl)c3[nH]ncc3c2)C(c2ccc(C(F)(F)F)cc2)CC(=O)N1 (stereo not given),0.3,2.42,3.48,0.48,1.62,-4.7,-0.24,1.17,4.84,1.15
CCn1cc(-c2ccnc3[nH]ccc23)c(-c2cccc(NC(=O)Nc3ccc(OCc4ccccc4)cc3)c2)n1,-2.23,1.32,-0.47,-0.05,-0.93,-2.8,-4.5,-0.56,-2.09,-0.94
CCn1c(-c2nonc2N)nc2c(C#CC(C)(C)O)nc(OC[C@H](N)c3ccccc3)cc21,-0.33,2.31,2.26,1.23,3.05,-3.58,-0.97,1.87,12.1,1.29
CN(C)CCOc1ccc(-c2nc(-c3ccncc3)c(-c3ccc4c(c3)CC/C4=N\O)[nH]2)cc1,-2.98,2.94,6.21,2.41,5.88,7.36,9.02,-1.13,2.18,1.97
N#Cc1c(NC(=O)c2ccc(F)cc2)sc2c1CCCC2,-1.72,0.38,1.59,0.42,0.28,-1.23,-0.13,-1,1.4,0.44
CCn1c(-c2nonc2N)nc2cnc(Oc3cccc(NC(=O)c4ccc(N(C)C)cc4)c3)cc21,-1.3,1.81,1.34,0.66,1.93,-1.64,1.62,-0.04,1.15,0.38
c1cc(-c2cnn3nc(N4CCOCC4)ccc23)nc(NC2CC2)n1,17.4,15,57.8,2.71,23.3,11.8,30.7,9.32,52,1.88
CS(=O)(=O)CCNCc1ccc(-c2ccc3ncnc(Nc4ccc(OCc5ccccc5)c(C(F)(F)F)c4)c3c2)o1,-3.61,2.38,3.96,0.23,1.58,-1.88,-4.19,0.79,-2.13,0.57

SMILES,inhibition [1] [%],inhibition [2] [%],inhibition [3] [%],inhibition [4] [%],inhibition [5] [%],inhibition [6] [%],inhibition [7] [%],inhibition [8] [%],inhibition [9] [%],inhibition [10] [%]
COC(=O)c1sc(-n2cnc3cc(OC)c(OC)cc32)cc1OCc1ccccc1C(F)(F)F,-1.85,2.28,3.18,1.35,2.46,-2.2,5.15,1.6,2.65,0.11
COc1cc(Nc2nccc(Nc3ccc4c(C)n[nH]c4c3)n2)cc(OC)c1OC,4.99,2.86,3.18,1.21,2.36,1.52,3.31,1.62,2.36,0.25
CC(C)COC(=O)c1ccc2c(c1)/C(=C/Nc1ccc(S(N)(=O)=O)cc1)C(=O)N2,90.8,24.7,66.7,49.8,79.6,21.5,68.6,19.2,72.2,-0.32
COc1ccc(-c2oc3ncnc(N)c3c2-c2ccc(NC(=O)Nc3cc(C(F)(F)F)ccc3F)cc2)cc1,42.4,3.09,5.04,1.02,4.32,3.24,3.67,3.66,26.6,1.97
CN1CCC(n2cnc(-c3ccc(F)cc3)c2-c2ccnc(N)n2)CC1,-0.17,0.29,1.34,0.36,1.02,1.87,0.65,2.8,13.8,0.99
CCN1CCC(CC(=O)Nc2n[nH]c3nnc(-c4cccc(F)c4F)cc23)CC1,2.37,5.41,32.5,1.05,7.07,-1.17,17.4,5.35,29.9,-0.51
COC(=O)Nc1nc2ccc(Oc3ccc(NC(=O)Nc4cccc(Cl)c4)cc3)cc2[nH]1,-0.43,0.18,0.01,0.3,-0.49,-0.37,3.51,-1.9,-1.67,0.01
CCNC(=O)O[C@H]1CN[C@H](C#Cc2cc3ncnc(Nc4ccc(OCc5cccc(F)c5)c(Cl)c4)c3s2)C1,0.27,2.39,3.42,0.38,1.78,9.65,9.16,1.63,2.34,0.76
CCCN1CCC(c2ccc(Nc3nc(Nc4cc(F)ccc4C(N)=O)c4cc[nH]c4n3)c(OC)c2)CC1,-1.93,7.7,25.7,2.09,6.47,4.48,17.9,59.1,93.8,3.2
Fc1ccc(-c2nn3ncccc3c2-c2ccnc(Nc3ccc4c(c3)OCCO4)n2)cc1,-2.65,1.89,1.86,0.45,0.21,-2.15,2.72,1.15,1.21,1.15
Nc1nc(-c2cccc(Cl)c2)c(-c2ccc3ncccc3n2)s1,-3.18,1.67,1.92,0.34,0.13,-7.38,-2.65,2.6,9.25,2.15
COc1ccc(-c2nn3ncccc3c2-c2ccnc(Nc3ccc4c(c3)OCCO4)n2)cc1,-2.16,-0.27,2.65,-0.08,2.41,-4.12,-0.81,0.37,0.98,-0.22
COc1cccc(-n2ncc3c(N/N=C/c4ccc(F)cc4)ncnc32)c1,4.95,6.67,17.3,9.38,32.8,7.13,16.8,2.52,4.42,3.03
O=C(Nc1n[nH]c2cc(-c3ccc(F)cc3)ccc12)C1CC1,2.42,2.64,6.92,0.56,3.03,-1.47,24.6,0.75,0.48,1.11
COc1cc2c(cc1Nc1nc(Nc3ccsc3C(N)=O)c3cc[nH]c3n1)N(C(=O)CN(C)C)CCC2(C)C,-1.09,5.42,8.61,6.36,7.33,1.59,9.92,29,79.5,2
COc1ccc2[nH]c3c4[nH]c5ccc(OC)cc5c4c4c(c3c2c1)C(=O)NC4=O,6.02,2.56,7.55,1.11,2.57,2.91,3.6,5.12,20.3,2.17
